Data on 33 compounds can be found in PubChem BioAssay (NCATS).

Values joined by “and” are separate entries in the source; they are usually repeats but may differ in a detail not shown here. Equal values may be shown once. Records with an inconclusive call do not appear. Where a call stands in place of a potency, no number is given. Some compounds were tested as several samples or in several runs, with calls that do not always agree. Active and inactive are the calls of the source. The call rests on the fitted dose curve; in most records, active means well fitted curve in the direction sought with a large enough effect; inconclusive means small, poorly fitted or top-dose-only effect, or another doubt; inactive means no such curve, though single readings can be large; an effect the other way counts as inactive or inconclusive.

Sequence of Cytochrome P450 2D6 (Homo sapiens) (P10635 whole entry, looked up): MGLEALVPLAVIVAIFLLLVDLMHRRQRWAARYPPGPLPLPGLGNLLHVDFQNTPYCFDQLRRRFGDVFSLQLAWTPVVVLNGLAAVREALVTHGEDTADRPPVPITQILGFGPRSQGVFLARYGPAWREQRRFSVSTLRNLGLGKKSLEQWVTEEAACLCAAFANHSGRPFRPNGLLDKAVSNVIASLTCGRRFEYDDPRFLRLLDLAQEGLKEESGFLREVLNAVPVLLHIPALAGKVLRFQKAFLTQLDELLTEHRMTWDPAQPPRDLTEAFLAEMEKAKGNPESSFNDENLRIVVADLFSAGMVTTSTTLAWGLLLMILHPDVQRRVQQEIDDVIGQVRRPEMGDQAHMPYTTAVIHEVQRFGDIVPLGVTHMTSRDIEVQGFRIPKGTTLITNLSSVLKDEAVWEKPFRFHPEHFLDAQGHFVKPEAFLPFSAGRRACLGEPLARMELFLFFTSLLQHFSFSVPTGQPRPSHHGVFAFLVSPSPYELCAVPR
Sequence of Cytochrome P450 3A4 (Homo sapiens) (P08684 whole entry, looked up): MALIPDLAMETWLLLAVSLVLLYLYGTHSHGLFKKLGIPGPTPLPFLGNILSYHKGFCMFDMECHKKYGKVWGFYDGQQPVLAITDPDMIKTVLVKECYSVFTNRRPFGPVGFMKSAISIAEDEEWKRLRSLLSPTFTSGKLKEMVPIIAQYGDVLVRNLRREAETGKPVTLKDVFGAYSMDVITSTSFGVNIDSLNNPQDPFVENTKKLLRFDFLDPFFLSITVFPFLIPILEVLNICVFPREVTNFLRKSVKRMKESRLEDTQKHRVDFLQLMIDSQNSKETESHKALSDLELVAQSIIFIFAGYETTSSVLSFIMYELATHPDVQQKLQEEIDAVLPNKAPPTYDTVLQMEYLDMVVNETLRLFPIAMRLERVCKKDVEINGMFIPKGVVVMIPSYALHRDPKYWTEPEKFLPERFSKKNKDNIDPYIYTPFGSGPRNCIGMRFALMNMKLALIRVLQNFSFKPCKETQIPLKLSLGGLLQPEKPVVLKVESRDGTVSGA
Sequence of Guanine nucleotide-binding protein G(i) subunit alpha-1 (Homo sapiens) (P63096 whole entry, looked up): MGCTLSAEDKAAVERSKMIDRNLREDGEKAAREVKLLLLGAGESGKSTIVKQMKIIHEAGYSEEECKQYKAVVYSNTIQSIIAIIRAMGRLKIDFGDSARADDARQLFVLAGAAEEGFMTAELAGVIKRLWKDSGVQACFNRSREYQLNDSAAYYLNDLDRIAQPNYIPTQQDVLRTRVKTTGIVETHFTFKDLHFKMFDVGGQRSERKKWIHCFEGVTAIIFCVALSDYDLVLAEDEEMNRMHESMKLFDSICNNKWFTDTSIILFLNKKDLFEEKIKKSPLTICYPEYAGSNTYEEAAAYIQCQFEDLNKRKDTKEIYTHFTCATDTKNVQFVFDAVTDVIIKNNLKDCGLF

System in one test: not listed separately
Kind of test: Cellular Toxicity (caspase-3) Hek293 (AID 664).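 Further: cells exposed to compound for 16 h at 37 °C before readout.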 The conditions noted are these: HEK293 caspase-3 activation, DMSO = 0%, 100 µM tamoxifen = 100%; series mostly up to 92.2 µM. The method, boiled down:
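Luminescent Caspase-Glo 3/7 readout (aminoluciferin release) in HEK293 cells after 16 h compound treatment, 37 °C. Normalization: DMSO = basal, 100 uM tamoxifen = 100% stimulation. Concentration-response fitted with standard Hill equation for AC50.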
As for `CN(C)NC(=O)CCC(=O)O`, the result was inactive.

As to `CCCCC(CC)COC(=O)c1ccccc1C(=O)OCC(CC)CCCC` (centres undefined), the call was inactive.

Consider `Nc1ccc(Sc2ccc(N)cc2)cc1`, for which the outcome was inactive.

System in another test: not listed separately
In words: Cellular Toxicity (caspase-3) N2a (AID 665).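 Further: compound exposure lasted 16 h at 37 °C before readout.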 The conditions noted are these: N2a cells, luminescence, normalized: DMSO 0%, 10 µM staurosporine 100%; series mostly up to 92.2 µM. The method, boiled down:
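Luminescent Caspase-Glo 3/7 readout in N2a mouse neuroblastoma cells after 16 h compound exposure at 37 °C. Signal scaled to DMSO (basal) and 10 uM staurosporine (100%). Concentration-response fitted with Hill equation for AC50.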
Turning to `CN(C)NC(=O)CCC(=O)O`, the compound was classed as inactive.

In the case of `CCCCC(CC)COC(=O)c1ccccc1C(=O)OCC(CC)CCCC` (centres undefined), the compound was called inactive.

With `Nc1ccc(Sc2ccc(N)cc2)cc1`, the compound was called inactive.

System in the next test: not listed separately
Kind of test: Cellular Toxicity (caspase-3) NIH 3T3 (AID 666). The conditions noted are these: NIH 3T3 caspase-3 activation, apoptosis/toxicity, 0% DMSO, 100% is 100 µM tamoxifen; series mostly up to 92.2 µM. The method, boiled down: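 NIH 3T3, 1000 cells/well, 5 hr settle then 16 hr compound at 37°C; Caspase-Glo 3/7, 20 min RT, luminescence. DMSO = basal, 100 uM tamoxifen = 100%. Hill-equation AC50, qHTS.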
Turning to `CN(C)NC(=O)CCC(=O)O`, the compound was called inactive.

On to `CCCCC(CC)COC(=O)c1ccccc1C(=O)OCC(CC)CCCC` (centres undefined), for which the outcome was inactive.

As for `Nc1ccc(Sc2ccc(N)cc2)cc1`, the result was inactive.

System in a further test: not listed separately
In words: Cellular Toxicity (caspase-3) Renal Proximal Tubule (AID 667).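 Further: cells exposed to compound for 16 hours at 37 °C before detection.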 The following applies: renal proximal tubule cells; series mostly up to 91.7 µM. The gist of the method: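 Luminescent caspase 3/7 signal from peptide-aminoluciferin cleavage measures apoptosis in freshly isolated rat kidney proximal tubule cells after 16 h compound exposure. Concentration-response data are normalized to DMSO and 10 uM staurosporine, and AC50 values come from Hill equation fits.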
`CN(C)NC(=O)CCC(=O)O`: the compound was classed as inactive.

As to `CCCCC(CC)COC(=O)c1ccccc1C(=O)OCC(CC)CCCC` (centres undefined), the call was inactive.

As to `Nc1ccc(Sc2ccc(N)cc2)cc1`, the result was inactive.

Another test has as its target Guanine nucleotide-binding protein G(i) subunit alpha-1 (Homo sapiens) (UniProt P63096). Kind of test: qHTS Assay for Inhibitors of RGS12 GoLoco Motif Activity (Green Fluorophore) (AID 879).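 Further: negative values mean loss of peptide binding seen as reduced polarization.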 The conditions noted are these: Galphai1/FITC-RGS12 GoLoco peptide, fluorescence polarization; series mostly up to 57.1 µM. The gist of the method: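 A drop in FITC polarization marked displacement of the FITC-tagged RGS12 GoLoco peptide (10 nM) from Gαi1 (50 nM). Compounds were incubated 10 min at room temperature in Tris pH 7.5 buffer containing 150 mM NaCl, 0.1 mM GDP and 0.05% NP40; unlabeled peptide titration served as control.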
For `CC1=NN=C(c2ccc(N)cc2)c2cc3c(cc2C1)OCO3`, the compound was classed as inactive.

In the case of `C#CCOC(=O)C1=CCCN(C)C1`, the compound was classed as inactive.

Regarding `CC(=O)NCCc1c[nH]c2ccccc12`, the call was inactive.

For the compound `COc1ccc2c(c[n+](C)c3c4cc5c(cc4ccc23)OCO5)c1OC`, the call was inactive.

`NCCc1c[nH]c2ccccc12`: the compound was classed as inactive.

Regarding `Cc1nccc2c1[nH]c1ccccc12`, the result was inactive.

For `CC(C)Oc1cccnc1N(C)C1CCN(Cc2ccccc2)CC1`, the call was inactive.

With `CNCCc1c[nH]c2ccc(O)cc12`, the result was inactive.

Regarding `S=C(NC1CCCCC1)N1CCC(c2cnc[nH]2)CC1`, the outcome was inactive.

As for `CCCCc1ccc(C(=O)O)nc1`, the outcome was inactive.

Regarding `CCCN(CCC)[C@@H]1CCc2ccc(O)cc2C1`, the outcome was inactive.

For the compound `CNCCc1ccc(O)c(O)c1`, the compound was classed as inactive.

Consider `CC[C@@]1(O)C(=O)OCc2c1cc1n(c2=O)Cc2cc3ccccc3nc2-1`, for which the compound was classed as inactive.

Consider `O=C1CCCN1CC#CCN1CCCC1`, for which the result was inactive.

Turning to `O=C(O)CC[N+](=O)[O-]`, the result was inactive.

Take `O=C(O)Cc1cnc[nH]1`: the call was inactive.

On to `Cn1cnc(CCN)c1`, for which the compound was classed as inactive.

On to `c1ccc(CCCN2CCN(CCOC(c3ccccc3)c3ccccc3)CC2)cc1`, for which the call was inactive.

As for `C[C@@H]1O[C@H](C[N+](C)(C)C)C[C@H]1O`, the outcome was inactive.

Take `Clc1cnc(Oc2ccc(Oc3ncc(Cl)cc3Cl)cc2)c(Cl)c1`: the result was inactive.

`CN[C@@H]1C[C@@H](c2ccc(Cl)c(Cl)c2)c2ccccc21`: the compound was classed as inactive.

With `NCCc1c[nH]c2ccc(O)cc12`, the compound was called inactive.

As to `Cc1c(C(=O)c2cccc3ccccc23)c2cccc3c2n1[C@H](CN1CCOCC1)CO3`, the result was inactive.

For `NCc1cc(=O)[nH]o1`, the compound was called inactive.

Regarding `C[C@]12N[C@H](Cc3ccccc31)c1ccccc12`, the result was inactive.

In the case of `CCCN1CCC[C@H](c2cccc(O)c2)C1`, the outcome was inactive.

Turning to `CCCN1CCO[C@@H]2c3cc(O)ccc3OC[C@H]21`, the compound was classed as inactive.

Take `c1ccc2sc(C3(N4CCCCC4)CCCCC3)cc2c1`: the compound was classed as inactive.

The target of a further test is Cytochrome P450 2C9 (Homo sapiens) (UniProt P11712). Kind of test: qHTS Assay for Inhibitors and Substrates of Cytochrome P450 2C9 (AID 883). Further: nearly all actives have a fitted effect of over 60% in size. Further: potency means the concentration at half of the fitted maximal effect. The conditions noted are these: recombinant CYP2C9, luciferin-H luminescence, 60 min; series mostly up to 57.1 µM. The gist of the method: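 Inhibition of CYP2C9 is scored as loss of luminescence, with 57uM sulphaphenazole defining 100% inhibition. Substrate Luciferin-H is used at 100uM, equal to its KM; enzyme at 10nM in 25mM KPO4, 60 min at 37C with NADPH regeneration.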
Sequence of Cytochrome P450 2C9 (Homo sapiens) (P11712 whole entry, looked up): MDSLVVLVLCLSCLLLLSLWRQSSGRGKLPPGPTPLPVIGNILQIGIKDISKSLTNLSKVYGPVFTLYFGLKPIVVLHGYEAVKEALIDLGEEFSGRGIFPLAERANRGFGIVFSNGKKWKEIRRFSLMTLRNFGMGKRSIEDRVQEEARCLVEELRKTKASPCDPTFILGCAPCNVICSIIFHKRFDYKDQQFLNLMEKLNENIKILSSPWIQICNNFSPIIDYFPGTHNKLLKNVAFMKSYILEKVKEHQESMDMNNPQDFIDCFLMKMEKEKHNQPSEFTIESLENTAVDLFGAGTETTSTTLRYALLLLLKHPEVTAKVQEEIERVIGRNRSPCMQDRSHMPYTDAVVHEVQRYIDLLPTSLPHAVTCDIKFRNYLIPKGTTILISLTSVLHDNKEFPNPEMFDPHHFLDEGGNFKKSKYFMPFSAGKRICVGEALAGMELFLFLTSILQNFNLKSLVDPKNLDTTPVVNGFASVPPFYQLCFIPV
`CC1=NN=C(c2ccc(N)cc2)c2cc3c(cc2C1)OCO3`: the Potency is 1.26 µM (active).

On to `CC(=O)NCCc1c[nH]c2ccccc12`, for which the Potency result is “inactive”.

Turning to `Cc1nccc2c1[nH]c1ccccc12`, the Potency entry is “inactive”.

As for `CCCCc1ccc(C(=O)O)nc1`, the Potency entry is “inactive”.

For the compound `CCCN(CCC)[C@@H]1CCc2ccc(O)cc2C1`, the Potency result is “inactive”.

Take `CC[C@@]1(O)C(=O)OCc2c1cc1n(c2=O)Cc2cc3ccccc3nc2-1`: the Potency result was “inactive”.

`O=C1CCCN1CC#CCN1CCCC1`: the Potency result is “inactive and 2 µM (active)”.

As to `Cn1cnc(CCN)c1`, the Potency result is “inactive”.

For the compound `Clc1cnc(Oc2ccc(Oc3ncc(Cl)cc3Cl)cc2)c(Cl)c1`, the Potency entry was “inactive”.

Consider `O=c1cccc2n1CC1CNC[C@H]2C1`, for which the Potency entry was “inactive”.

In a further test the target is Cytochrome P450 3A4 (Homo sapiens) (UniProt P08684). Kind of test: qHTS Assay for Inhibitors and Substrates of Cytochrome P450 3A4 (AID 884). Further: nearly all actives have a fitted effect of over 50% in size. Further: potency means the concentration at half of the fitted maximal effect. The conditions noted are these: recombinant CYP3A4, Luciferin-PPXE luminescence; series mostly up to 57.1 µM. The gist of the method:
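Luminescent readout of luciferin produced by CYP3A4 (20 nM) dealkylation of Luciferin-PPXE, 25 uM (its KM). NADPH-driven reaction ran 60 min at RT after 10 min compound preincubation; data scaled to 57 uM ketoconazole as 100% inhibition.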
As to `NCCc1c[nH]c2ccccc12`, the Potency result was “inactive”.

As to `Cc1nccc2c1[nH]c1ccccc12`, the Potency was 3.98 µM (active).

For `CNCCc1c[nH]c2ccc(O)cc12`, the Potency result was “inactive”.

For `CCCCc1ccc(C(=O)O)nc1`, the Potency entry is “inactive”.

Consider `CN(C)NC(=O)CCC(=O)O`, for which the Potency entry is “inactive”.

As for `CC[C@@]1(O)C(=O)OCc2c1cc1n(c2=O)Cc2cc3ccccc3nc2-1`, the Potency was 6.31 µM (active) and inactive.

On to `O=C1CCCN1CC#CCN1CCCC1`, for which the Potency entry was “inactive”.

Turning to `O=C(O)CC[N+](=O)[O-]`, the Potency entry is “inactive”.

The target is the same in the next test. In words: qHTS Assay for Activators of Cytochrome P450 3A4 (AID 885). Further: nearly all actives have a fitted effect of over 65% in size. The following applies: recombinant CYP3A4, Luciferin-PPXE luminescence, 60 min; series mostly up to 57.1 µM. The gist of the method:
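Human CYP3A4 dealkylates Luciferin-PPXE to luciferin, which luciferase detection converts to light. Substrate was at its KM (25uM), buffer 200mM KPO4, reaction 60 min at RT.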
Regarding `CC1=NN=C(c2ccc(N)cc2)c2cc3c(cc2C1)OCO3`, the result was inactive.

As to `CCCN1CCO[C@@H]2c3cc(O)ccc3OC[C@@H]21`, the result was inactive.

As to `COc1ccc2c(c[n+](C)c3c4cc5c(cc4ccc23)OCO5)c1OC`, the result was inactive.

Take `Cc1nccc2c1[nH]c1ccccc12`: the result was inactive.

For `CC(C)Oc1cccnc1N(C)C1CCN(Cc2ccccc2)CC1`, the outcome was inactive.

As to `CCCCc1ccc(C(=O)O)nc1`, the result was inactive.

Regarding `CC[C@@]1(O)C(=O)OCc2c1cc1n(c2=O)Cc2cc3ccccc3nc2-1`, the outcome was inactive.

For `O=C(O)Cc1cnc[nH]1`, the result was inactive.

For the compound `NCCc1c[nH]c2ccc(O)cc12`, the result was inactive.

As to `C[C@]12N[C@H](Cc3ccccc31)c1ccccc12`, the result was inactive.

With `O=c1cccc2n1CC1CNC[C@H]2C1`, the result was inactive.

In the case of `CCCN1CCO[C@@H]2c3cc(O)ccc3OC[C@H]21`, the result was inactive.

As for `c1ccc2sc(C3(N4CCCCC4)CCCCC3)cc2c1`, the result was inactive.

The target of another test is Cytochrome P450 2D6 (Homo sapiens) (UniProt P10635). Kind of test: qHTS Assay for Inhibitors and Substrates of Cytochrome P450 2D6 (AID 891). Further: nearly all actives have a fitted effect of over 60% in size. Further: potency means the concentration at half of the fitted maximal effect. The conditions noted are these: recombinant CYP2D6, luciferin-ME EGE luminescence; series mostly up to 57.1 µM. The method, boiled down:
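Luminescent read-out of luciferin formed by 5 nM human CYP2D6 demethylating 30 uM Luciferin-ME EGE (Km level) over 60 min at room temperature after NADPH regeneration addition. Data normalized to full inhibition by 1.43 uM quinidine.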
Turning to `CC(=O)NCCc1c[nH]c2ccccc12`, the Potency result is “inactive”.

Regarding `CC(C)Oc1cccnc1N(C)C1CCN(Cc2ccccc2)CC1`, the Potency is 7.94 µM (active).

Regarding `CCCCc1ccc(C(=O)O)nc1`, the Potency entry was “inactive”.

Turning to `CCCN(CCC)[C@@H]1CCc2ccc(O)cc2C1`, the Potency was 0.794 µM (active).

Consider `CC[C@@]1(O)C(=O)OCc2c1cc1n(c2=O)Cc2cc3ccccc3nc2-1`, for which the Potency result was “inactive”.

As to `O=C1CCCN1CC#CCN1CCCC1`, the Potency was 7.94 µM (active).

For `O=c1cccc2n1CC1CNC[C@H]2C1`, the Potency result was “inactive”.

Consider `c1ccc2sc(C3(N4CCCCC4)CCCCC3)cc2c1`, for which the Potency is 3.16 µM (active).
